PostGolgi ctrl: growth inhibition of yeast control strain, primary screen, counter-screen for post-Golgi transport modulator project; efflux-deficient yeast background strain, growth absorbance A615, 16 h; inhibition, % at 10 µM; hit rate 5% among 98,000; AID 738, 2007
Measles CPE: compounds protecting cells from measles virus cytopathic effect, primary screen, measles RdRp inhibitor project, single point, MLSMR library, absorbance; protection (pct of control), % at 4 µM; hit rate 1.5% among 140,000; Measles virus-infected cells, CPE protection; in the data active means protection mostly above about 24%, no sharp cut-off; inactive means mostly below about 26%
PostGolgi yeast: phenotypic screen on post-Golgi transport, primary screen | post-Golgi transport phenotypic cell assay | hit rate 0.9% among 98,000 | inhibition, % at 10 µM;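 further: yeast cells grown in 1536-well plates; yeast grown about 18 h at 30C before absorbance read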
MT1-MMP txn act: MT1-MMP promoter reporter activation – cell-based, luciferase luminescence, primary screen | HT1080 MT1-MMP promoter luciferase reporter, overnight; hits give high values | activation factor at 10 µM | hit rate 0.16% among 86,000 | AID 750, 2007;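 active means activation factor of at least 2 for MT1-MMP transcription at 10 µM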
Of the large screens only hits and unclear results are named; the others gave an inactive call. This is a sample that favours compounds with a hit; in the whole collection about 5.3% have one here. Unless noted, no stated cut-off is given here; in the data, active means inhibition above about 30%; inactive means the rest.

CC1CCN(S(=O)(=O)c2ccc(NC(=O)CCN3C(=O)c4ccccc4C3=O)cc2)CC1	PostGolgi yeast 83
CCOC(=O)C1CCCN(CC(=O)Nc2c(C(=O)OC)[nH]c3ccc(C)cc23)C1 (configuration not stated)	none
Clc1ccccc1-c1ccc(CN2CCN(c3ccccc3)CC2)o1	none
Cc1noc(C)c1COc1ccc(C(=O)OC(C)C(=O)Nc2ccc(S(=O)(=O)N3CCOCC3)cc2)cc1 (configuration not stated)	none (no result: PostGolgi ctrl, PostGolgi yeast, MT1-MMP txn act)
Cc1ccc(NC(=O)c2ccccc2NS(=O)(=O)c2ccc(Cl)s2)cc1S(=O)(=O)N1CCOCC1	none (no result: PostGolgi ctrl, PostGolgi yeast, MT1-MMP txn act)
S=C(NCCc1ccccn1)Nc1cccc(Cl)c1	none (no result: PostGolgi ctrl, PostGolgi yeast, MT1-MMP txn act)
CC(C)(C)n1nnnc1C(c1cc2cc3c(cc2[nH]c1=O)OCCO3)N1CCSCC1 (configuration not stated)	none
O=C(Nc1nc(-c2cccs2)cs1)c1ccc(S(=O)(=O)N2CCCCC2)cc1	PostGolgi ctrl 41
O=C(c1ccc(Cl)cc1)N1CCC(O)(CSc2ccc(Cl)cc2)CC1	PostGolgi ctrl 45 (no result: MT1-MMP txn act)
COc1ccc(-c2c(S(=O)(=O)c3ccccc3)cnn2-c2ccccc2)cc1	none (no result: MT1-MMP txn act)
CCC1(C)Cc2ccccc2-c2nc(NCCCO)n(-c3ccccc3)c(=O)c21 (configuration not stated)	none
FC(F)(F)c1ccc(N2CCN(c3cc(-c4ccccc4)nc4ncnn34)CC2)nc1	PostGolgi ctrl 57
COc1ccc(C2=NCC(CSc3nnc(-c4ccc5c(c4)OCO5)o3)S2)cc1 (configuration not stated)	PostGolgi ctrl 37
O=C(N/C(=C/c1cn(-c2ccccc2)nc1-c1ccccc1)C(=O)N1CCOCC1)c1ccc(Cl)cc1Cl	none (no result: PostGolgi ctrl, PostGolgi yeast, MT1-MMP txn act)
O=C(NC1CCCC1)C(c1ccsc1)N(Cc1ccccc1)C(=O)Cc1cccs1 (configuration not stated)	Measles CPE 63 (no result: MT1-MMP txn act)
CC1=C(C(=O)OC(C)C)C(c2cccs2)NC(=S)N1 (configuration not stated)	none (no result: PostGolgi ctrl, PostGolgi yeast, MT1-MMP txn act)
O=S(=O)(CCSc1nc2ccccc2s1)c1nc2ccccc2s1	PostGolgi ctrl 90
CC(=O)c1ccc(NC(=O)C2(c3ccccc3)CCOCC2)cc1	none
Cc1c(N2C(=O)CSC23C(=O)Nc2ccccc23)c(=O)n(-c2ccccc2)n1C (configuration not stated)	PostGolgi ctrl 40
COc1ccc(C(=O)/C=C/c2ccc(OC)c(Cn3nnc4ccccc43)c2)cc1	none (no result: PostGolgi ctrl, PostGolgi yeast, MT1-MMP txn act)
COc1ccccc1-c1cc(C(F)(F)F)nc(N2CCCC2)n1	none
CC1CC(C)CN(C(=O)c2ccc3c(=O)n(Cc4ccc5c(c4)OCO5)c(=S)[nH]c3c2)C1 (configuration not stated)	PostGolgi ctrl 36
CC(=O)N1N=C(c2cccc(Cl)c2)OC1c1ccc(C(C)C)cc1 (configuration not stated)	PostGolgi ctrl 35
COc1ccccc1NC(=S)NCc1ccc2c(c1)OCO2	none (no result: PostGolgi ctrl, PostGolgi yeast, MT1-MMP txn act)
Cc1ccc(NS(=O)(=O)c2ccc(Cl)c(NC(=S)NC(=O)C3CCCCC3)c2)cc1Cl	none (no result: PostGolgi ctrl, PostGolgi yeast, MT1-MMP txn act)
CCN(CC)CCN1C(=O)C(=O)/C(=C(/O)c2ccc(OC)cc2)C1c1ccco1 (configuration not stated)	none
Oc1ccc(Br)cc1-c1cc(-c2ccco2)[nH]n1	PostGolgi ctrl 79
CCn1c(SCC(=O)N(C(C)C)C(C)C)nnc1-c1cc2ccccc2cc1O	PostGolgi ctrl 46
CCOC(=O)CN(c1ccccn1)S(=O)(=O)c1ccccc1	Measles CPE 35
Cc1cccc(Nc2nc(-c3cccs3)cs2)n1	MT1-MMP txn act 2.3 (no result: PostGolgi ctrl, PostGolgi yeast)
Cc1cc(C(=O)NCC(=O)OCC(=O)N(C(C)C)C(C)C)ccc1[N+](=O)[O-]	none (no result: PostGolgi ctrl, PostGolgi yeast, MT1-MMP txn act)
COc1ccc(CN(C(=O)CSc2nnc(-c3ccccc3C)o2)c2ccc(F)cc2)cc1	none (no result: PostGolgi ctrl, PostGolgi yeast)
CS(=O)(=O)Nc1ccc(C(=O)NCc2cccnc2)cc1	PostGolgi ctrl 31
O=C(C1CCCC1)N(c1ccccc1)C1C=CS(=O)(=O)C1 (configuration not stated)	none
Cc1cc(C(=O)COc2ccccc2Cl)c(C)n1-c1ccc2c(c1)OCO2	Measles CPE 33 (no result: PostGolgi ctrl, PostGolgi yeast, MT1-MMP txn act)
O=c1nc(/C=C/c2cc([N+](=O)[O-])ccc2Cl)cc(C(F)(F)F)[nH]1	Measles CPE 55
CCS(=O)(=O)N1Cc2ccccc2CC1C(=O)NCC12CC3CC(CC(C3)C1)C2 (configuration not stated)	none (no result: MT1-MMP txn act)
COc1ccccc1NC(=O)c1ccc(NC(=O)CSc2nncn2C)cc1	none (no result: PostGolgi ctrl, PostGolgi yeast, MT1-MMP txn act)
O=S(=O)(Nc1ccc(-c2nc3ccccc3o2)cc1)c1ccccc1	PostGolgi ctrl 39
Cn1nc(C(F)(F)F)c2cc(NC(=O)OCc3ccc(C(C)(C)C)cc3)sc21	PostGolgi ctrl 38
COc1ccc(/C=N/NC(=O)OC(C)(C)C)cc1OC	none (no result: PostGolgi ctrl, PostGolgi yeast, MT1-MMP txn act)
Cc1ccc(C(=O)COC(=O)CCC(=O)NC2CCCCC2)cc1C	none
CC(=O)N1N=C(c2cccc(Cl)c2)OC1c1cccc([N+](=O)[O-])c1 (configuration not stated)	none (no result: PostGolgi ctrl, PostGolgi yeast, MT1-MMP txn act)
Cc1ccc2cccc(S(=O)(=O)N3CCN(c4cccc(Cl)c4)CC3)c2n1	PostGolgi ctrl 57
COc1ccccc1-c1cc(C(F)(F)F)nc(S(=O)(=O)CCCC(=O)NC(C)C)n1	PostGolgi ctrl 43
O=C(c1ccc2ccccc2c1)N1CCN(c2ccc(C(F)(F)F)cn2)CC1	none
CCCCn1c(SCC(=O)Nc2nc(C)cs2)nnc1-c1cccnc1	PostGolgi ctrl 39
COc1ccc2nc(SCC(=O)Nc3cc(C)on3)[nH]c2c1	PostGolgi yeast 37
O=[N+]([O-])c1cc(S(=O)(=O)Nc2ccccc2)ccc1NCc1ccccc1	Measles CPE 37 (no result: PostGolgi ctrl, PostGolgi yeast, MT1-MMP txn act)
O=C(Oc1cccnc1)c1ccc([N+](=O)[O-])cc1	none (no result: PostGolgi ctrl, PostGolgi yeast, MT1-MMP txn act)
Cc1ccc(S(=O)(=O)c2cc3ccccc3oc2=Nc2ccc3c(c2)OCCO3)cc1	none (no result: PostGolgi ctrl, PostGolgi yeast, MT1-MMP txn act)
Cn1nc(C(F)(F)F)cc1C(=O)NC1CCCCCC1	none (no result: MT1-MMP txn act)
CN1/C(=C/C(=O)c2nc(S(C)(=O)=O)ncc2Cl)C(C)(C)c2ccccc21	PostGolgi ctrl 60 (no result: MT1-MMP txn act)
Cc1cc(=O)[nH]c2ccccc12	none
CNC(=O)C1(CC(C)C)C=CCN1C(=O)c1ccccc1 (configuration not stated)	none (no result: PostGolgi ctrl, Measles CPE, PostGolgi yeast)
C=CCn1c(NC(C)c2cc(Cl)ccc2O)nc2ccccc21 (configuration not stated)	PostGolgi ctrl 32
COC(=O)NC1CSCC1OC(=O)CN1C(=O)c2ccccc2C1=O (configuration not stated)	PostGolgi ctrl 40
Cc1cc(-c2ccco2)c(C#N)c2nc3ccccc3n12	PostGolgi ctrl 83
CN(C)S(=O)(=O)c1cccc(NC(=O)COC(=O)c2ccc(Br)o2)c1	none
Cc1ccc(O)c(-c2cc(-c3ccccc3C)[nH]n2)c1	PostGolgi ctrl 86
COc1cccc(C(=O)Nc2nnc(-c3cccs3)o2)c1	PostGolgi ctrl 39
CCCc1cc2c(n1CCc1ccc(Cl)cc1)C(C)C1CN(C(=O)c3ccccc3)C(C)(C(=O)OC)C21 (configuration not stated)	none (no result: PostGolgi ctrl, Measles CPE, PostGolgi yeast)
Cc1ccc(S(=O)(=O)N/N=C2/CC(c3ccccc3)Oc3ccccc32)cc1[N+](=O)[O-] (configuration not stated)	PostGolgi ctrl 36 (no result: MT1-MMP txn act)
O=C(Nc1nnc(-c2ccc3c(c2)CCCC3)o1)C1COc2ccccc2O1 (configuration not stated)	PostGolgi ctrl 72, PostGolgi yeast 100 (no result: MT1-MMP txn act)
CCC(C)(C)n1nnnc1C(c1cc2cc(C)cc(C)c2[nH]c1=O)N1CCCC1 (configuration not stated)	none
CCCCn1c(-c2csc3c2CCC(C)C3)n[nH]c1=S (configuration not stated)	PostGolgi ctrl 42 (no result: Measles CPE, MT1-MMP txn act)
Oc1ccc(Cl)cc1-c1cc(-c2cccc(Br)c2)n[nH]1	PostGolgi ctrl 54
O=C(Nc1nc(-c2cccs2)cs1)c1cccc(S(=O)(=O)N2CCCCCC2)c1	none
c1cncc(-c2nc(-c3cccs3)cs2)c1	none
Cc1cc(NC(=O)CSc2ccc3ccccc3c2)no1	none
CSc1nnc2c(n1)c(C)nn2-c1ccc(C)cc1	Measles CPE 38 (no result: PostGolgi ctrl, PostGolgi yeast)

Screening results (PubChem)
